Compounds without any hit were thinned out: in the full panel of roughly 83,000, 20% have a hit.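 Interpretation: 100, growth as untreated; towards 0, rising growth inhibition; 0, no net growth; 0 to -100, cell death. Compounds scoring below 10 were considered active.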 Activity calls are given as the source filed them.
Legend:
Test in all cases: NCI-60 one-dose screen, 48 h (100 = growth as untreated, 0 = no growth, -100 = all killed)
Details in all cases: 10 µM unless noted
[1] = test system: RPMI-8226 leukemia
[2] = test system: OVCAR-8 ovarian
[3] = test system: OVCAR-5 ovarian
[4] = test system: OVCAR-4 ovarian
[5] = test system: SK-OV-3 ovarian
[6] = test system: IGROV1 ovarian
[7] = test system: OVCAR-3 ovarian
[8] = test system: HS 578T breast
[9] = test system: NCI/ADR-RES ovarian
[10] = test system: T-47D breast
[11] = test system: BT-549 breast
[12] = test system: MDA-MB-435 melanoma
[13] = test system: SW-620 colon
[14] = test system: MCF7 breast
[15] = test system: HCT-116 colon
[16] = test system: HCC-2998 colon
[17] = test system: KM12 colon
[18] = test system: MDA-MB-468 breast

Measured: growth

COc1c(F)ccc(C(=O)Nc2ccc3nc(NC(=O)C4CCCN(S(=O)(=O)c5ccc(C(C)(C)C)cc5)C4)sc3c2)c1F (stereo not given)
inactive: [1] 44.3% | [2] 84.9% | [3] 81.3% | [4] 54% | [5] 80.8% | [6] 55.5% | [7] 83.9% | [8] 58.2% | [9] 67.6% | [10] 42.5% | [11] 60.4% | [12] 76.7% | [13] 88.5% | [14] 41.5% | [15] 58.3% | [16] 84.8% | [17] 68.4% | [18] 86.7%

C#CCCCNCCNc1ccnc2cc(Cl)ccc12
inactive: [1] 47.9% | [2] 79.6% | [3] 64.3% | [4] 89.8% | [5] 103% | [6] 84.6% | [7] 85.8% | [8] 91.8% | [9] 68.8% | [10] 71% | [11] 66.5% | [12] 59.7% | [13] 76.8% | [14] 52% | [15] 49.5% | [16] 62% | [17] 91.3% | [18] 50.4%

COc1cc2cc(C(=O)N3C[C@@H](CCl)c4c3cc(OC(=O)N(C)CCSSCCN3CCOCC3)c3ccccc43)[nH]c2c(OC)c1OC
active: [1] -11.5% | [2] -41.4% | [3] -42.8% | [4] -36.7% | [5] -30% | [6] -27.6% | [8] -15.2% | [9] -33.4% | [10] -6.52% | [11] -58.5% | [12] -41.2% | [13] 6.21% | [14] -33.5% | [15] -12.9% | [16] -58.7% | [17] -31.1% | [18] -77.3%

COc1ccc([C@H]2C(C(=O)c3ccc(Cl)cc3)C3(N[C@@H]2c2ccccc2)C(=O)Nc2ccccc23)cc1 (stereo not given in full)
inactive: [1] 10.4% | [2] 32.7% | [3] 50.5% | [4] 31.1% | [5] 72.5% | [6] 35.6% | [7] 27.4% | [8] 53.7% | [9] 12.2% | [10] 16.8% | [11] 84.3% | [12] 23.4% | [13] 34.7% | [15] 26.1% | [16] 13.7% | [17] 15.5% | [18] 28.5%
active: [14] 7.51%

O=C1/C(=C/c2cccc3c2OCO3)Cc2c(F)cc(Br)cc21
inactive: [1] 106% | [2] 113% | [3] 109% | [4] 105% | [5] 113% | [6] 110% | [7] 98.6% | [8] 115% | [9] 108% | [10] 95.2% | [11] 123% | [12] 104% | [13] 114% | [14] 84.2% | [15] 104% | [16] 117% | [17] 110% | [18] 105%

Nc1cc(-c2c[nH]c3ccc(Cl)cc23)nc2cc(-c3c[nH]c4ccccc34)nn12
active: [1] 0.472% | [2] -4.93% | [3] -50.4% | [5] 5.29% | [6] 2.75% | [7] -52.7% | [8] -3.21% | [9] -3.2% | [10] -5.16% | [12] -51% | [13] -79.6% | [14] -68.3% | [15] -83.9% | [16] -81.2% | [17] -70.5% | [18] -72.3%
inactive: [4] 19.8%

O=C(c1ccc(O)cc1)C1[C@H](c2ccccc2Br)[C@@H](c2ccccc2)NC12C(=O)Nc1ccccc12 (stereo not given in full)
inactive: [1] 31.4% | [2] 30.2% | [3] 56.7% | [4] 48.3% | [5] 70.5% | [6] 26.6% | [7] 20.7% | [8] 49.1% | [9] 53.1% | [10] 51.1% | [11] 51.9% | [12] 12.3% | [13] 27.7% | [14] 10.7% | [15] 55.2% | [17] 15.4%
active: [16] -7.94% | [18] -36.1%

CC(Nc1ncnc2ccc(-c3ccc4oc(N)nc4c3)cc12)c1ccccc1 (stereo not given)
active: [1] -17.9% | [2] -40.7% | [4] -85.8% | [5] -22.2% | [6] -77.5% | [7] -19.5% | [8] -31.7% | [9] -18.7% | [11] -21.6% | [13] -66.6% | [14] -73.1% | [15] -64.7% | [18] -78.4%
inactive: [3] 25.4% | [12] 13% | [16] 41.5% | [17] 23.6%

COc1ccc(-c2nc3ccc(-c4nnc(SCc5ccccc5)o4)cc3[nH]2)cc1OC
active: [2] 6.86% | [4] -45.4% | [8] 2.46% | [9] 7.16% | [15] 8.42%
inactive: [1] 44.5% | [3] 34.2% | [5] 62.9% | [6] 42.8% | [7] 10.7% | [10] 32.4% | [11] 49.7% | [12] 40% | [13] 15.9% | [14] 21.7% | [16] 63.2% | [17] 61.2% | [18] 44.1%

COC(=O)c1ccc(-c2c(-c3ccccc3)c(F)c3oc(C(=O)OC)c(N)c3c2-c2ccccc2)cc1
inactive: [1] 101% | [2] 105% | [3] 96.6% | [4] 97.6% | [5] 98.7% | [6] 102% | [7] 103% | [8] 91.1% | [9] 94.3% | [10] 64.5% | [11] 95.7% | [12] 101% | [13] 87.1% | [14] 75.6% | [15] 84.3% | [16] 98.4% | [17] 95.6% | [18] 84%

Nc1nnc(-c2cncc(Br)c2)c(-c2c[nH]c3ccc(Br)cc23)n1
inactive: [1] 38.4% | [2] 60% | [3] 83% | [4] 42.9% | [5] 98.7% | [6] 52.3% | [7] 69.9% | [8] 55.3% | [9] 23.9% | [10] 26.1% | [11] 47.4% | [13] 28.1% | [14] 50.4% | [15] 22.9% | [16] 74.7% | [17] 41.4%
active: [12] -14.4% | [18] -4.92%

C[C@@H]1CN(c2ccc3ncc(C#Cc4cncc(C(=O)Nc5ccc(CN6CCN(C)CC6)c(C(F)(F)F)c5)c4)n3n2)C[C@@H](C)O1
active: [1] -65% | [2] -71.8% | [3] -54.2% | [4] -61.5% | [5] -80.1% | [6] -56.3% | [7] -60.6% | [8] -49.2% | [9] -85.1% | [10] -62.6% | [11] -75.4% | [12] -96.4% | [13] -84.2% | [14] -93.1% | [15] -23.5% | [16] -97% | [17] -66.6% | [18] -95.1%

COc1ccc(/C=C/c2nc3ccccc3c(=O)n2CC(=O)Nc2ccccc2)cc1
active: [4] 0.985% | [8] 9.93% | [10] -20.4%
inactive: [1] 81.8% | [2] 43.6% | [3] 60.6% | [5] 44.9% | [6] 49.9% | [7] 49.3% | [9] 36.8% | [12] 85.2% | [13] 61.6% | [14] 54.9% | [15] 21% | [16] 80.2% | [17] 66.9% | [18] 55.7%

COc1ccc2[nH]c(=O)c(CSc3ccccc3Nc3nccc(-c4ccc5c(c4)OCO5)n3)cc2c1
inactive: [1] 68.2% | [2] 79.2% | [3] 103% | [4] 61.1% | [5] 112% | [6] 87.4% | [7] 92.3% | [8] 89.4% | [9] 74.3% | [10] 52% | [11] 67.3% | [12] 74.5% | [13] 106% | [14] 68.2% | [15] 70% | [16] 110% | [17] 89.7% | [18] 66.5%

O=Cc1cncc(-c2ccc3ncnc(N4CCc5cc(F)c(Cl)cc54)c3c2)c1
active: [5] 4.6% | [6] -41.2% | [8] -17.9% | [11] -7.41% | [14] 1.77% | [18] -52.4%
inactive: [1] 15.4% | [2] 39.8% | [3] 27.6% | [4] 43.4% | [7] 25.2% | [9] 34.8% | [10] 23.7% | [12] 46.2% | [13] 23.4% | [15] 33.7% | [16] 64% | [17] 81.8%

CCCCNc1ccc2c3c(cccc13)C(=O)N(c1cccc(-c3nn(-c4ccccc4)cc3-c3nc4ccccc4s3)c1)C2=O
inactive: [1] 95.3% | [2] 107% | [3] 104% | [4] 101% | [5] 126% | [6] 98.4% | [7] 111% | [8] 110% | [9] 98% | [10] 101% | [11] 117% | [12] 106% | [13] 105% | [14] 109% | [15] 98.9% | [16] 119% | [17] 108% | [18] 97.7%

CC(C)(C)OC(=O)N1CCC2(CC1)Oc1ccccc1[C@H]1CC(c3ccc(Br)cc3)=NN12
inactive: [1] 56.2% | [2] 83.3% | [3] 122% | [4] 65% | [5] 79.1% | [6] 58.7% | [7] 77.1% | [8] 91.5% | [9] 83.7% | [10] 37.1% | [11] 78.5% | [12] 81.6% | [13] 83% | [14] 59.9% | [15] 74.1% | [16] 85.6% | [17] 49.9% | [18] 67.7%

COc1c2c(cc3c1C(CCc1ccccc1)N(C)CC3)OCO2 (stereo not given)
inactive: [2] 16.9% | [3] 16.2% | [4] 29.2% | [8] 11%
active: [1] -15.5% | [5] -6.7% | [6] -4.07% | [7] 3.16% | [9] 1.62% | [10] -22.3% | [11] -28.8% | [12] 5.73% | [13] 1.49% | [14] -34.4% | [15] 3.07% | [16] -31.5% | [17] -28.3% | [18] -61.8%

Source: PubChem BioAssay (NCI)
